# Laboratory results: PubChem BioAssay (NCI)
# Where “and” joins values, the source holds several entries; their conditions need not be identical. Equal values may be shown once. This is part of a sample that, as a whole, favours compounds with a hit. Of some 83,000 tested, about 20% had one in any assay.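 Cell lines were cultured in 96-well plates, exposed to a single compound concentration, and assessed for percent growth 48 hours later.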 Calls of active or inactive are those of the source. The calls were made as follows: active = growth percent below 10; inactive = the rest.
# System: MDA-MB-468 breast
# Assay: NCI-60 one-dose screen, 48 h (100 = growth as untreated, 0 = no growth, -100 = all killed)
# Conditions: 10 µM unless noted
row,Compound,growth
1,O=S(=O)(O)CCl,108% (inactive)
2,O=C(Nc1cccc(-n2cc(-c3ccncc3)c(-c3ccc(Cl)c(O)c3)n2)c1)Nc1ccc(Cl)c(Cl)c1,2.25% (active)
3,CC(C)(C)c1ccc(O)c(CNC2CCCCC2)c1,87% (inactive) and 87.7% (inactive)
4,CNC(=O)c1cn(C2CC2)c2cc(N3CCN(C(=O)c4cc(OC)c(OC)c(OC)c4)CC3)c(F)cc2c1=O,103% (inactive)
5,C#CCOc1ccc2ncnc(Nc3ccc(NC(=O)C=C)cc3)c2c1,-22.3% (active)
6,CCCc1nc2ccccn2c1Nc1ccc(C(=O)NO)cc1,87.9% (inactive)
7,Cc1cc(NC(=O)CSCC(=O)O)no1,114% (inactive)
8,C=C1CC[C@@H]2[C@](C)(COC(C)=O)[C@H](OC(C)=O)CC[C@@]2(C)[C@@H]1CC(Sc1ccccc1)C1=CCOC1=O (some centres undefined),-61.1% (active)
9,CCCCN=C(N)c1ccc(OCCSCCOc2ccc(C(N)=NCCCC)cc2)cc1,38.9% (inactive)
10,CC12CC(C#N)CCC1O2 (centres undefined),111% (inactive)
11,N/C(=N\O)c1ncc(-c2ccc(C(F)(F)F)cc2)c(NC2CCCCCC2)n1,-20.4% [100 µM] (active)
12,O=S(=O)(c1ccc(N/N=C\c2ccccc2)cc1)c1ccc(N/N=C/c2ccccc2)cc1,61% (inactive)
13,CC(C)(C)[Si](C)(C)OC1[C@@H](CNC(N)=O)O[C@@H](n2cnc3c(NC(=O)Nc4ccccc4)ncnc32)[C@H]1O[Si](C)(C)C(C)(C)C (some centres undefined),85.2% (inactive)
14,COc1ccc2[nH]c(O)c(/C=c3/ccc4c(c3)N=C(c3ccc(C(F)(F)F)cc3)N=4)c2c1,93.8% (inactive)
15,COc1ccc(/C=C/C(=O)c2cccc(NC(=O)CSc3nc4ccccc4c(=O)n3-c3ccccc3)c2)cc1OC,108% (inactive)
16,O=c1ccccc(-c2ccc(-c3ccco3)cc2)c1O,12.1% (inactive)
17,CC1OC(O[C@@H]2[C@H](O)C(CO)OC(O[C@H]3COC(O[C@H]4CC[C@]5(C)[C@H]6CC[C@]78OC[C@@]9(CC[C@](C)(C=O)C[C@H]97)C(=O)C[C@@]8(C)[C@]6(C)CC[C@H]5C4(C)C)[C@@H](O)[C@@H]3O)[C@H]2OC2OC[C@@H](O)[C@@H](O)[C@@H]2O)[C@@H](O)[C@@H](O)[C@H]1O (some centres undefined),104% (inactive)

row,Compound,growth
1,Clc1ccc(/C=N\N=c2\scc(-c3ccc(Cl)cc3)n2/N=C/c2ccc(Cl)cc2)cc1,115% (inactive)
2,COC(=O)CCC1=C(CC(=O)OC)C(C)=N/C1=C\c1[nH]c(-c2ccc[nH]2)cc1OC,61.9% (inactive)
3,CC[C@H](Nc1ncnc2nc[nH]c12)c1nc2cccc(CC(=O)c3ccc(C(=O)NO)cc3)c2c(=O)n1-c1ccccc1,60.8% (inactive)
4,CN=C(N)N/N=C(\c1ccccc1)c1ccc(Br)cc1,1.8% (active)
5,Cc1cc(-c2ccc(Cl)cc2)n(Cc2nnc(SCC(=O)Nc3ccc(S(N)(=O)=O)cc3)n2C2CCCCC2)n1,117% (inactive)
6,N#Cc1c(-c2ccccc2)cc(-c2ccccc2)n(CCCC(=O)O)c1=O,-27.1% (active)
7,CCc1nnc(NC(=O)c2cc(-c3ccc(Cl)cc3Cl)oc2C)s1,94% (inactive)
8,CCCCCCCCC(=O)OCCCC(CCC(CCC1CCCO1)OC(=O)CCCCCCCC)OC(=O)CCCCCCCC (centres undefined),111% (inactive)
9,CC1(C)CC[C@]2(C(=O)O)CC[C@]3(C)C(=CC[C@@H]4[C@@]5(C)CC[C@H](NOCCCN)C(C)(C)[C@@H]5CC[C@]43C)[C@@H]2C1,-45.6% (active)
10,Clc1ccc(/C=C/c2ccccn2)cc1,38.3% (inactive)
11,COc1cc2ncnc(Nc3ccc(S(=O)(=O)Nc4cc(C)on4)cc3)c2cc1OCCCN1CCOCC1,103% (inactive)
12,NC(CSC(c1ccccc1)(c1ccccc1)c1ccccc1)C(=O)O (centres undefined),32.7% (inactive)
13,COc1cc2c(cc1[N+](=O)[O-])-c1ccc([N+](=O)[O-])cc1/C2=N\O,49.4% (inactive)
14,Cc1c(C)c([N+](=O)[O-])c(C)c([N+](=O)[O-])c1C,97.6% (inactive)
15,CS(=O)c1cccc(-c2ccc3nc(N)n(-c4ccc(C(F)(F)F)cc4)c(=O)c3c2)c1 (centres undefined),84.4% (inactive)
16,Cc1cc2c([nH]1)CSc1cc(S(=O)(=O)c3ccccc3)c(=O)[nH]c1-2,24% [100 µM] (inactive)
17,O=C1/C(=C/c2ccc(-c3ccc(Cl)cc3)o2)SC(=S)N1CCc1ccc(O)cc1,87% (inactive)
